# Measured values: ChEMBL document CHEMBL2218924, “A broad activity screen in support of a chemogenomic map for kinase signalling research and drug discovery” (Biochem J, 2013)
# Assays:
# [1] = molecular target: T1, MAP kinase-activated protein kinase 5 (Homo sapiens) (UniProt Q8IW41); details: at 1 µM
# T1 sequence (whole entry): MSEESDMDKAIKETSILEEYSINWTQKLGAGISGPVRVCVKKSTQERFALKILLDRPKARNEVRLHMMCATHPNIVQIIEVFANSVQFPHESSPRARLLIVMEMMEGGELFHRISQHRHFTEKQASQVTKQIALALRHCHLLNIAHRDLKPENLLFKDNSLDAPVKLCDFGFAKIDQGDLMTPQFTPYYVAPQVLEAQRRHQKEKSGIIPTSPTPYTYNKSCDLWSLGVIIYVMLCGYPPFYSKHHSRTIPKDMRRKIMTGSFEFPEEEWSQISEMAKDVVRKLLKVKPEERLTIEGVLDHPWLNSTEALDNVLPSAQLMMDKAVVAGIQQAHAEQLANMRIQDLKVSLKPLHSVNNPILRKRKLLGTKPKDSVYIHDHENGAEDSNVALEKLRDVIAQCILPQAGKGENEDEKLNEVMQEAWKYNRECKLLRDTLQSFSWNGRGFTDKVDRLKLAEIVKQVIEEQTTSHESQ
# [2] = molecular target: Serine/threonine-protein kinase N2 (Homo sapiens) (UniProt Q16513); details: at 1 µM
# [3] = molecular target: Serine/threonine-protein kinase N2 (Homo sapiens) (UniProt Q16513); details: at 10 µM
# [4] = molecular target: Tyrosine-protein kinase FRK (Homo sapiens) (UniProt P42685); details: at 10 µM
# [5] = molecular target: T2, Phosphorylase b kinase gamma catalytic chain, liver/testis isoform (Homo sapiens) (UniProt P15735); details: at 1 µM
# T2 sequence (whole entry): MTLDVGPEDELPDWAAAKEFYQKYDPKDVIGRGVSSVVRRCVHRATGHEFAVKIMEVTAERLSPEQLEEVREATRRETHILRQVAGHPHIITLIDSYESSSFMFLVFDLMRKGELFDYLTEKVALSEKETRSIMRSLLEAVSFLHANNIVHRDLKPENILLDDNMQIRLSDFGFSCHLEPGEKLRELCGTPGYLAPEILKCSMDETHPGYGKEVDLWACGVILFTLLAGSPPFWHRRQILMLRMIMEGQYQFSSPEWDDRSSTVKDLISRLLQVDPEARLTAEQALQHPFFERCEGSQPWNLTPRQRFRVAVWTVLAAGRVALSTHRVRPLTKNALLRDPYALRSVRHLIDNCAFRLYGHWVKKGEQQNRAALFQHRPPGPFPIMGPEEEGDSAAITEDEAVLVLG
# [6] = molecular target: T2, Phosphorylase b kinase gamma catalytic chain, liver/testis isoform (Homo sapiens); details: at 10 µM
# [7] = molecular target: Serine/threonine-protein kinase pim-1 (Homo sapiens) (UniProt P11309); details: at 10 µM
# [8] = molecular target: Serine/threonine-protein kinase pim-2 (Homo sapiens) (UniProt Q9P1W9); details: at 10 µM
# [9] = molecular target: Serine/threonine-protein kinase pim-3 (Homo sapiens) (UniProt Q86V86); details: at 1 µM
# [10] = molecular target: Serine/threonine-protein kinase pim-3 (Homo sapiens) (UniProt Q86V86); details: at 10 µM
# [11] = molecular target: Serine/threonine-protein kinase PLK1 (Homo sapiens) (UniProt P53350); details: at 1 µM
# [12] = molecular target: Serine/threonine-protein kinase PLK1 (Homo sapiens) (UniProt P53350); details: at 10 µM
# [13] = molecular target: T1, MAP kinase-activated protein kinase 5 (Homo sapiens); details: at 10 µM
# [14] = molecular target: Serine/threonine-protein kinase pim-1 (Homo sapiens) (UniProt P11309); details: at 1 µM
# [15] = molecular target: Serine/threonine-protein kinase pim-2 (Homo sapiens) (UniProt Q9P1W9); details: at 1 µM
# [16] = molecular target: T3, cGMP-dependent protein kinase 1 (Homo sapiens) (UniProt Q13976); details: at 1 µM
# T3 sequence (whole entry): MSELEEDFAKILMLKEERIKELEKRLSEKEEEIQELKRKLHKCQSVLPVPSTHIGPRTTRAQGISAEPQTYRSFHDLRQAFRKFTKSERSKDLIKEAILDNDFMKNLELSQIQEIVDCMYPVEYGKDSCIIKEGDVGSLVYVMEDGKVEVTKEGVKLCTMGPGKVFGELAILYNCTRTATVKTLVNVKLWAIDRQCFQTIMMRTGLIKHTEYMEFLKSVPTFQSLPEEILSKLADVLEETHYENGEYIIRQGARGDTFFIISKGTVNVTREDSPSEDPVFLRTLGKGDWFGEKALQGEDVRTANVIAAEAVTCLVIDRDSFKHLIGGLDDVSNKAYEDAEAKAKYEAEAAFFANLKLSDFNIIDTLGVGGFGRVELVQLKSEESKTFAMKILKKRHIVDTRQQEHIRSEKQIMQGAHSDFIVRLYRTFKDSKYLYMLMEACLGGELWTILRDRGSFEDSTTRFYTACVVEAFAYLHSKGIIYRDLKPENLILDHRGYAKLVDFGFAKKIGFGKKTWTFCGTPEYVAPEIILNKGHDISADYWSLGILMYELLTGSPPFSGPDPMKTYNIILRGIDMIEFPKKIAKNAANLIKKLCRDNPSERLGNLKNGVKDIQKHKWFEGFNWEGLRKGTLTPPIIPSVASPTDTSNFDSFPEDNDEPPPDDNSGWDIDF
# [17] = molecular target: T3, cGMP-dependent protein kinase 1 (Homo sapiens); details: at 10 µM
# [18] = molecular target: Tyrosine-protein kinase FRK (Homo sapiens) (UniProt P42685); details: at 1 µM
# Chain of Serine/threonine-protein kinase PLK1 (Homo sapiens) (P53350 whole entry): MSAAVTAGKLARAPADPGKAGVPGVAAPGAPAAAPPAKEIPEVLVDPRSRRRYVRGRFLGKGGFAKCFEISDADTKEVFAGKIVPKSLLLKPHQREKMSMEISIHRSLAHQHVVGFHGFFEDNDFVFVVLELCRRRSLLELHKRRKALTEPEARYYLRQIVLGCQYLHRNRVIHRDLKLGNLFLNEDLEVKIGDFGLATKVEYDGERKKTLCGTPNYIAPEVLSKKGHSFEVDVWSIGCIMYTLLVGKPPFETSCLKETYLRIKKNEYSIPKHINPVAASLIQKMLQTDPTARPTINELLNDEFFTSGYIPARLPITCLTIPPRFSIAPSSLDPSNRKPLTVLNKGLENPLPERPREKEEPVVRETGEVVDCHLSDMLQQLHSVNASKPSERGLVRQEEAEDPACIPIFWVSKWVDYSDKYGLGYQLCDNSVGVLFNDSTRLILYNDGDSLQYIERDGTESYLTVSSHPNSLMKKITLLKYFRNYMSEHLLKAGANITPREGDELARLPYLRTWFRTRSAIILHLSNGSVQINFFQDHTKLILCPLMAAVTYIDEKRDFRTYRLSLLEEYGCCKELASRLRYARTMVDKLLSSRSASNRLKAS
# Chain of Serine/threonine-protein kinase N2 (Homo sapiens) (Q16513 whole entry, looked up): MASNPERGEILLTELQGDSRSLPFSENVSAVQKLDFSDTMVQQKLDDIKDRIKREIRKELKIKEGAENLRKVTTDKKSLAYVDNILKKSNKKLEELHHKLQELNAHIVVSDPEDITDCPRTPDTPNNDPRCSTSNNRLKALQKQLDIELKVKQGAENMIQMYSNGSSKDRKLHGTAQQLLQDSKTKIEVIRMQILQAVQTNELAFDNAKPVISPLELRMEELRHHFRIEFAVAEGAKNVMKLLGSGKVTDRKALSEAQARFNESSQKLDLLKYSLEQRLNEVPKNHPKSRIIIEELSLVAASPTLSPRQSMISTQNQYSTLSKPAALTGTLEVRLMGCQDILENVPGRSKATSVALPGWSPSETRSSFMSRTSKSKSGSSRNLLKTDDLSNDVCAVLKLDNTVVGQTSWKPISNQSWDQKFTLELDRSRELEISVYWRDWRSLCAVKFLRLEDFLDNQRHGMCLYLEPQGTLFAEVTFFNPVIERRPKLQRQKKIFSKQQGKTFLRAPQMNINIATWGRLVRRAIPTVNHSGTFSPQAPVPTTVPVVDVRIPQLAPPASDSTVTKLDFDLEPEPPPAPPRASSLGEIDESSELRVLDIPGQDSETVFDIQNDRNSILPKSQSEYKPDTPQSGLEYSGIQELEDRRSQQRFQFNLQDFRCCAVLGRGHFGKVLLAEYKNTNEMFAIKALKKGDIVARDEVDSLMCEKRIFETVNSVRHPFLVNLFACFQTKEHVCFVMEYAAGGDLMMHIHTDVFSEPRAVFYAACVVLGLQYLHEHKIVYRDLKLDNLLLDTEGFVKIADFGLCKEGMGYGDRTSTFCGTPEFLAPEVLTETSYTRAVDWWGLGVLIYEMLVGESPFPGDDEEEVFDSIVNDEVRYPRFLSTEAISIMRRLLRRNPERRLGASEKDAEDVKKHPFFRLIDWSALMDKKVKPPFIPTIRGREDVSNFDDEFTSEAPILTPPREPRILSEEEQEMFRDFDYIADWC
# Chain of Serine/threonine-protein kinase pim-1 (Homo sapiens) (P11309 whole entry, looked up): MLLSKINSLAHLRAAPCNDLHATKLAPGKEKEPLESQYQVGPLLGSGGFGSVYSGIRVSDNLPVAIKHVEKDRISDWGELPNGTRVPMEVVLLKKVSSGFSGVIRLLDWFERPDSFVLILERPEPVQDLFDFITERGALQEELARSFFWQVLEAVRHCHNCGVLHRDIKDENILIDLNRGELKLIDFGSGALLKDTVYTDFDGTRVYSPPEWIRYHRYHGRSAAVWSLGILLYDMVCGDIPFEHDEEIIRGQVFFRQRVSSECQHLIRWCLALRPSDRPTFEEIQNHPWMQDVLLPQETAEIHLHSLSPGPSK
# Chain of Tyrosine-protein kinase FRK (Homo sapiens) (P42685 whole entry, canonical isoform): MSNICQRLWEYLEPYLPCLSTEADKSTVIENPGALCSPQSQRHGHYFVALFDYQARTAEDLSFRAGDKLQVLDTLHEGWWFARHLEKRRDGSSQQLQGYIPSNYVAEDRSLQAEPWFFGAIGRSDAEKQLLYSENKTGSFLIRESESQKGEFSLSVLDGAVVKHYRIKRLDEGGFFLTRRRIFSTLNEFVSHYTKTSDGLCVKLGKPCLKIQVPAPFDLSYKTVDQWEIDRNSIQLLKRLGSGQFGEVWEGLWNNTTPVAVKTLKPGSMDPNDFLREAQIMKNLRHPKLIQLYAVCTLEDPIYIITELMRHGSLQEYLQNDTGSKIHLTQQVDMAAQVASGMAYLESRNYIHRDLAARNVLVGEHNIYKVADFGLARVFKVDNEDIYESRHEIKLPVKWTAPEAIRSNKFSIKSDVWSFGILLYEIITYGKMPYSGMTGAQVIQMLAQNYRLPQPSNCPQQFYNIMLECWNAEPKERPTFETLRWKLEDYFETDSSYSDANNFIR
# Chain of Serine/threonine-protein kinase pim-2 (Homo sapiens) (Q9P1W9 whole entry, looked up): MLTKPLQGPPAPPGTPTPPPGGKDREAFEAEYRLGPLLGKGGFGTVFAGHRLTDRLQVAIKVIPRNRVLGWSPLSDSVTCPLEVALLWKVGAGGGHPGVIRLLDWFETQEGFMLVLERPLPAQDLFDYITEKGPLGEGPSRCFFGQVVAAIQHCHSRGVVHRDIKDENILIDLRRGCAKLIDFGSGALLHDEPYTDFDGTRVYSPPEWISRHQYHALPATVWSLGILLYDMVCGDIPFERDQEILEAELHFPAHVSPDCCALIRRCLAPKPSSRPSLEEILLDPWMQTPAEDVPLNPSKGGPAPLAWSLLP
compound,measurement,setting,value
Nc1ncnc2c1cnn2-c1ccccc1,residual activity,[1],94%
same,residual activity,[2],85%
same,residual activity,[3],79%
same,residual activity,[4],90%
same,residual activity,[5],97%
same,residual activity,[6],90%
same,residual activity,[7],126%
same,residual activity,[8],94%
same,residual activity,[9],101%
same,residual activity,[10],97%
same,residual activity,[11],100%
same,residual activity,[12],86%
Nc1nccc(-c2c(-c3ccc(F)cc3)ncn2C2CCNCC2)n1,residual activity,[1],118%
same,residual activity,[13],112%
same,residual activity,[3],82%
same,residual activity,[5],125%
same,residual activity,[6],114%
same,residual activity,[14],75%
same,residual activity,[7],26%
same,residual activity,[15],120%
NC(=O)c1cccc(-c2cc(Nc3ccc(OC(F)(F)F)cc3)ncn2)c1,residual activity,[13],78%
same,residual activity,[14],89%
same,residual activity,[7],100%
same,residual activity,[12],88%
COc1cc2c(cc1OC)-c1n[nH]c(Nc3cccc(F)c3)c1C2,residual activity,[1],47%
same,residual activity,[13],65%
same,residual activity,[14],78%
same,residual activity,[7],112%
same,residual activity,[11],65%
same,residual activity,[12],61%
O=C1NC(=O)C(c2cn(CCCO)c3ncccc23)=C1c1cnccn1,residual activity,[16],98%
same,residual activity,[17],74%
same,residual activity,[2],100%
same,residual activity,[3],87%
same,residual activity,[5],97%
same,residual activity,[14],72%
same,residual activity,[7],50%
same,residual activity,[15],49%
same,residual activity,[8],43%
same,residual activity,[9],46%
same,residual activity,[10],16%
same,residual activity,[11],87%
same,residual activity,[12],82%
O=c1c(-c2ccc(F)cc2)c(-c2ccncc2)[nH]n1-c1ccc(Cl)cc1,residual activity,[13],74%
same,residual activity,[4],32%
same,residual activity,[7],75%
same,residual activity,[15],128%
same,residual activity,[8],100%
same,residual activity,[11],77%
Fc1ccc(-c2nc3n(c2-c2ccncc2)CCS3)cc1,residual activity,[18],99%
same,residual activity,[4],51%
same,residual activity,[14],91%
same,residual activity,[7],73%
same,residual activity,[15],128%
same,residual activity,[9],94%
same,residual activity,[10],98%
same,residual activity,[11],91%
same,residual activity,[12],82%
COc1ccc(Cl)cc1NC(=O)Nc1cc(C)nc2ccccc12,residual activity,[16],79%
same,residual activity,[17],88%
same,residual activity,[18],94%
same,residual activity,[4],129%
same,residual activity,[5],92%
same,residual activity,[6],53%
same,residual activity,[14],87%
same,residual activity,[7],97%
same,residual activity,[9],96%
same,residual activity,[10],99%
same,residual activity,[11],95%
same,residual activity,[12],82%
Cn1sc(=O)n(Cc2ccccc2)c1=O,residual activity,[2],91%
same,residual activity,[3],84%
same,residual activity,[18],88%
same,residual activity,[4],92%
same,residual activity,[5],90%
same,residual activity,[6],98%
same,residual activity,[7],95%
same,residual activity,[8],143%
same,residual activity,[9],80%
same,residual activity,[10],85%
same,residual activity,[11],69%
same,residual activity,[12],70%
O=C(Nc1ccc(Cl)cc1)c1ccccc1NCc1ccncc1,residual activity,[1],60%
same,residual activity,[13],51%
same,residual activity,[18],19%
same,residual activity,[4],1%
same,residual activity,[15],132%
same,residual activity,[8],124%
CCOc1nc(NC(=O)Cc2cc(OC)ccc2OC)cc(N)c1C#N,residual activity,[3],82%
same,residual activity,[4],74%
same,residual activity,[5],118%
same,residual activity,[15],142%
N#C/C(=C\c1ccc(O)c(O)c1)C(=O)NCc1ccccc1,residual activity,[1],72%
same,residual activity,[13],59%
same,residual activity,[14],74%
same,residual activity,[7],70%
same,residual activity,[11],86%
same,residual activity,[12],64%
